# doi:10.1101/2025.02.07.636106
# Molecular target: Sodium/potassium-transporting ATPase subunit beta-3 (UniProt P54709)
# Assay: cross-link between two proteins; co-fractionation; cross-linking mass spectrometry
substance,measurement,value
"Sodium/potassium-transporting ATPase subunit alpha-1, P05023",listed as a hit,yes
